Measured values: PubChem BioAssay (Tox21)
Inconclusive results are not listed. Calls of active or inactive are those of the source. Unless noted, the call rests on the fitted dose curve.

What was measured:
[1] = qHTS assay to identify small molecule antagonists of the sonic hedgehog signaling (Shh) pathway (AID 1259369); further: nearly all actives have a fitted effect of over 45% in size; further: potency means the concentration at half of the fitted maximal effect
Procedure, shortened: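 For antagonist detection, the reporter line received test compounds together with conditioned medium, incubated 24hr at 37 C, 5% CO2, then luminescence was recorded following 30min room-temperature luciferase reagent incubation.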

[2] = target: Estrogen receptor beta (Homo sapiens) (UniProt Q92731); assay: qHTS assay to identify small molecule agonists of the estrogen receptor beta (ER-beta) signaling pathway (AID 1259377; active means well fitted activation curve with a large enough effect in the signal ratio in the repeat runs, not every such curve was filed as active; the % refers to the signal ratio)
Estrogen receptor beta (Homo sapiens), sequence (Q92731 whole entry, looked up): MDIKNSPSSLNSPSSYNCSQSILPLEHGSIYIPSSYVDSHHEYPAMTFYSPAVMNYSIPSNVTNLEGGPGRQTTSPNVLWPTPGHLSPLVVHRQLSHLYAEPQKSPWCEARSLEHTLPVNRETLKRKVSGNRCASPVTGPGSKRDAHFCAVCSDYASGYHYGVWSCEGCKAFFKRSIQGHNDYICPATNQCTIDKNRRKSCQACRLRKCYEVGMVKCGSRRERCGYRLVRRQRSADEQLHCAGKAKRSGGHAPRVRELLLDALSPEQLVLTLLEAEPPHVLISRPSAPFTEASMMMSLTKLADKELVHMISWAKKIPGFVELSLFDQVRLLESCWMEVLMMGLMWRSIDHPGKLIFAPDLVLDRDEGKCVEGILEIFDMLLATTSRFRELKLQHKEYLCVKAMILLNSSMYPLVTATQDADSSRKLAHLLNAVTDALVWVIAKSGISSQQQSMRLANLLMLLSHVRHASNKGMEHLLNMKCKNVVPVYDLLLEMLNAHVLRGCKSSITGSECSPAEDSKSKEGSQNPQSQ
Procedure, shortened: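 Reporter cells (HEK293T, ER-beta-UAS-bla) receive compounds or DMSO after a 6 hr pre-incubation. They then incubate 16 hr at 37C/5% CO2, and fluorescence from LiveBLAzer B/G substrate is measured after 2 hours at room temperature.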

[3] = target: Estrogen receptor beta (Homo sapiens) (UniProt Q92731); assay: qHTS assay to identify small molecule antagonists of the estrogen receptor beta (ER-beta) signaling pathway (AID 1259378; active means well fitted inhibition curve with a large enough effect in the signal ratio in the repeat runs, not every such curve was filed as active; the % refers to the signal ratio; further: potency means the concentration at half of the fitted maximal effect)
Procedure, shortened: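 Antagonist mode: compounds added to beta-lactamase reporter HEK293T ER-beta-UAS cells stimulated with E2 (1nM final), 16 hr at 37C. LiveBLAzer B/G FRET substrate, 2 hours room temperature, fluorescence read-out.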

[4] = qHTS assay to identify small molecule agonists of the androgen receptor (AR) signaling pathway in the presence of an antagonist - cell viability counter screen (AID 1259379; active means well fitted curve in the direction sought with a large enough effect in the repeat runs; an effect the other way counts as inactive or inconclusive;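 further: MDA-kb2 human breast cancer cells carrying an MMTV luciferase reporter; series mostly up to about 92 µM; nearly all actives have a fitted effect of over 25% in size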)
Procedure, shortened: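 Seed MDA-kb2 at 3,000 cells/well; incubate 5 hr, 37C, 0% CO2. Add nilutamide to 3.0uM final, then pin compounds at 15 concentrations. Incubate 16 hr. Add CellTiter-Fluor at 15 hr, read fluorescence after 1 hr.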

[5] = qHTS assay to identify small molecule agonists of the estrogen receptor beta (ER-beta) signaling pathway - cell viability counter screen (AID 1259380; active means well fitted curve in the direction sought with a large enough effect in the repeat runs; an effect the other way counts as inactive or inconclusive; further: nearly all actives have a fitted effect of over 30% in size)
Procedure, shortened: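 CellTiter-Glo read, 30 min RT, same wells as bla assay; cells ER-beta-UAS-bla HEK293T; 16 hr compound, 37C; medium 2% charcoal-stripped FBS.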

[6] = qHTS assay to identify small molecule antagonists of the estrogen receptor beta (ER-beta) signaling pathway - cell viability counter screen (AID 1259382; active means well fitted curve in the direction sought with a large enough effect in the repeat runs; an effect the other way counts as inactive or inconclusive;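 further: HEK293T cells carrying ER-beta-UAS-bla reporter stimulated with estradiol; series mostly up to about 92 µM; nearly all actives have a fitted effect of over 55% in size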)
Procedure, shortened: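 In this multiplexed counter screen, cells were seeded at 2,000 per well in medium with 2% charcoal-stripped FBS and incubated 6 hr before compound and 1nM final E2 were added. Sixteen hours later, ATP-based luminescence reported viability.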

[7] = target: Estrogen receptor (Homo sapiens) (UniProt P03372); assay: qHTS assay to identify small molecule agonists of the estrogen receptor alpha (ER-alpha) signaling pathway in the presence of an antagonist (AID 1259383); further: top concentration of the series differs between compounds; nearly all actives have a fitted effect of over 15% in size
Estrogen receptor (Homo sapiens), sequence (P03372 whole entry, looked up): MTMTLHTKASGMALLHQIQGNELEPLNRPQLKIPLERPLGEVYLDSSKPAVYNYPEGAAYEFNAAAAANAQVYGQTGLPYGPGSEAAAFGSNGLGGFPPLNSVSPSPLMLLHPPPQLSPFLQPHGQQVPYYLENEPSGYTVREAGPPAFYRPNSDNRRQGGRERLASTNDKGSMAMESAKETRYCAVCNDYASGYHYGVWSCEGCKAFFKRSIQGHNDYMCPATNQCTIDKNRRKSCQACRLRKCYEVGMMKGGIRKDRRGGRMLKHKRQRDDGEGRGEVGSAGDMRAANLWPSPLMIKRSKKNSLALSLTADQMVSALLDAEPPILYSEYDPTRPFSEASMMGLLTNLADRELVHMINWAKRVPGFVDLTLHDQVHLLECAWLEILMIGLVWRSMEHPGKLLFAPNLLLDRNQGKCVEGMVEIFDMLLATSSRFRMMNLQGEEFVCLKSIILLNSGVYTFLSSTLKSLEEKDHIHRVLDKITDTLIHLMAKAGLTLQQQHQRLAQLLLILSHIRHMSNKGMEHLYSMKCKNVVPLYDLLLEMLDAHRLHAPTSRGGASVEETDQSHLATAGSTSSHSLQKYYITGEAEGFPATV
Procedure, shortened: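 Stably transfected VM7Luc4E2 reporter cells, kept 5 days in charcoal-stripped serum, received ICI-182,780 at 10.0nM final before compound addition. Following 22hr incubation at 37C and 5% CO2, luciferase signal was read by luminescence.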

[8] = qHTS assay to identify small molecule agonists or antagonists of the thyroid stimulating hormone receptor (TSHR) signaling pathway - wild type cell line counter screen (AID 1259384)
Procedure, shortened: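 Counter screen in untransfected Hek293: compounds (15-point titration, triplicate) plus phosphodiesterase inhibitor Ro20-1724 added after 18 h plating; 30 min RT. Intracellular cAMP via competitive d2/cryptate immunoassay, 1 h incubation.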

[9] = target: Thyrotropin receptor (Homo sapiens) (UniProt P16473); assay: qHTS assay to identify small molecule antagonists of the thyroid stimulating hormone receptor (TSHR) signaling pathway (AID 1259385); further: nearly all actives have a fitted effect of over 20% in size
Thyrotropin receptor (Homo sapiens), sequence (P16473 whole entry, looked up): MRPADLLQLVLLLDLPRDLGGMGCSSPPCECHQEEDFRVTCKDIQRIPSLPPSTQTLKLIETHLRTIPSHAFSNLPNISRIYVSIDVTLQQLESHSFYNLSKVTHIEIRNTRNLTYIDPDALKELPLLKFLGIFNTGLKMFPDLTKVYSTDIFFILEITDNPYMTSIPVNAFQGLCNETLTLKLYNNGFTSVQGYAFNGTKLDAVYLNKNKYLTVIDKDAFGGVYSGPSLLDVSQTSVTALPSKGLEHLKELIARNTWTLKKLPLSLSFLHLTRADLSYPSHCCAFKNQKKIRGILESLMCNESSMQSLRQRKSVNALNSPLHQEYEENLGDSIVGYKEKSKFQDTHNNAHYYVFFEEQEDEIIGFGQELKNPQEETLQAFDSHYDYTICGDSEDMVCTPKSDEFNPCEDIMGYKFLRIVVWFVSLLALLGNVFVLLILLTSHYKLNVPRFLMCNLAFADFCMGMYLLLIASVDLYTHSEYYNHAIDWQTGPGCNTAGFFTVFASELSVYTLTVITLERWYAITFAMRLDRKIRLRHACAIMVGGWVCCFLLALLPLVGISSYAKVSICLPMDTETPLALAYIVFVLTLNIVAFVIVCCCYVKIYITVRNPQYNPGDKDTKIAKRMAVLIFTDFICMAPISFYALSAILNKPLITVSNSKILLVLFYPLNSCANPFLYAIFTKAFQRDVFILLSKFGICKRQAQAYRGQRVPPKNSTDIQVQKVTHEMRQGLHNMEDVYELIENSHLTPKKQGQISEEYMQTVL
Procedure, shortened: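 Antagonist mode: compound-treated TSHR-expressing HEK293 cells were stimulated with 1.5 ng/mL TSH (final) in presence of Ro20-1724 for 30 min at RT. HTRF cAMP detection after 1 h; each compound tested at 15 concentrations, triplicate.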

[10] = target: Androgen receptor (Homo sapiens) (UniProt P10275); assay: qHTS assay to identify small molecule agonists of the androgen receptor (AR) signaling pathway in the presence of an antagonist (AID 1259381); further: nearly all actives have a fitted effect of over 15% in size
Androgen receptor (Homo sapiens), sequence (P10275 whole entry, looked up): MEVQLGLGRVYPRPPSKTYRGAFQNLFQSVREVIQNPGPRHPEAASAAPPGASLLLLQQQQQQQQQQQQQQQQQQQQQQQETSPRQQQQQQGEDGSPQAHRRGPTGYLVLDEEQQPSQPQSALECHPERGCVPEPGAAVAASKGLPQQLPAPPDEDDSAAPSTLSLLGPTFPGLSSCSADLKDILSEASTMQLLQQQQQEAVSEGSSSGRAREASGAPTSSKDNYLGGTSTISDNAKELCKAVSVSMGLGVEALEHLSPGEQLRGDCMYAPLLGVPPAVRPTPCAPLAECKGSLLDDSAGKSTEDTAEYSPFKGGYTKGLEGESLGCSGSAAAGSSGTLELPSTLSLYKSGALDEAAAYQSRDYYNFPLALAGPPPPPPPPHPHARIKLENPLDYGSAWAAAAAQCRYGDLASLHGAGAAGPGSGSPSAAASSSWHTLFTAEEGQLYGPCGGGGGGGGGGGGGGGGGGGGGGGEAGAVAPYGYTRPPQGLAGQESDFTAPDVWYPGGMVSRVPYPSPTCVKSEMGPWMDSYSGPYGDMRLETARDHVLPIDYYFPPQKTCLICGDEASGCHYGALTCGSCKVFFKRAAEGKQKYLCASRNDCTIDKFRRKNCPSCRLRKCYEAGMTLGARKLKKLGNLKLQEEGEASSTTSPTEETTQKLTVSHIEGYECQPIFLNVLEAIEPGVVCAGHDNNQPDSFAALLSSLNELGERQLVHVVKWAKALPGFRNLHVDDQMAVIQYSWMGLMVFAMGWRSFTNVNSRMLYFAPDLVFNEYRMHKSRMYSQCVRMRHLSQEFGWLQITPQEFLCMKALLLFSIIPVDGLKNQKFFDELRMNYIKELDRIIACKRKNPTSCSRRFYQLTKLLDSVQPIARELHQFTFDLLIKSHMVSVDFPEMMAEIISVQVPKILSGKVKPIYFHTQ
Procedure, shortened: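 Test compounds at 15 concentrations were incubated for 16hr with MDA-kb2 reporter cells in presence of 3.0uM nilutamide (final). Signal: ONE-Glo luciferase luminescence.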
On the % scale 0 is the no-effect control and ±100 the full control effect.

O=c1oc2c(O)c(O)cc3c(=O)oc4c(O)c(O)cc1c4c23
inactive: activity change, negative = inhibition [1] 14.9% [at 19 µM] | activation [2] 0.261% [at 19 µM] | activity, negative = inhibition [3] -0.396% [at 19 µM] | activity change, negative = cytotoxicity [4] -4.09% [at 19 µM] | activity change, negative = cytotoxicity [5] 7.11% [at 19 µM] | activity change, negative = cytotoxicity [6] -1.21% [at 19 µM] | activation [7] -0.711% [at 19 µM]

COc1cc(Cl)ccc1Cl
inactive: Potency [1] | outcome [2] | Potency [3] | Potency [4] | Potency [5] | outcome [6] | outcome [8] | Potency [9]

Cc1c(N)cccc1N
inactive: Potency [1] | outcome [2] | Potency [3] | Potency [4] | Potency [5] | outcome [6] | outcome [8] | Potency [9]

O=C(CCCl)NCc1ccccc1
inactive: Potency [1] | outcome [2] | Potency [3] | Potency [4] | Potency [5] | outcome [6] | Potency [7] | outcome [8] | Potency [9]

CC(C)CC(=O)OCc1ccccc1
inactive: Potency [1] | outcome [2] | Potency [3] | Potency [4] | Potency [5] | outcome [6] | Potency [7]

CCc1nnc(NS(=O)(=O)c2ccc(N)cc2)s1
inactive: Potency [1] | outcome [2] | Potency [3] | Potency [4] | Potency [5] | outcome [6] | outcome [8] | Potency [9]

CCCCCCn1c(=O)c2c(ncn2C)n(C)c1=O
inactive: Potency [1] | outcome [2] | Potency [3] | Potency [4] | Potency [5] | Potency [10] | Potency [7] | outcome [8] | Potency [9]

CC(=O)N(CC(O)CN(C(C)=O)c1c(I)c(C(=O)NCC(O)CO)c(I)c(C(=O)NCC(O)CO)c1I)c1c(I)c(C(=O)NCC(O)CO)c(I)c(C(=O)NCC(O)CO)c1I (stereo unspecified)
inactive: Potency [1] | outcome [2] | Potency [3] | Potency [4] | Potency [5] | outcome [6] | Potency [7] | outcome [8] | Potency [9]

CN1CCC[C@@H]1Cc1c[nH]c2ccc(CCS(=O)(=O)c3ccccc3)cc12
active: Potency [1] 13.3 µM
inactive: outcome [2] | Potency [3] | Potency [4] | Potency [5] | outcome [6] | outcome [8] | Potency [9]

COc1ccccc1N1CCN(CCCNc2cc(=O)n(C)c(=O)n2C)CC1
inactive: Potency [1] | outcome [2] | Potency [3] | Potency [4] | Potency [5] | outcome [6] | Potency [7] | outcome [8] | Potency [9]

Cc1ccc(C)c(N)c1
inactive: Potency [1] | outcome [2] | Potency [3] | Potency [4] | Potency [5] | outcome [6] | Potency [7] | outcome [8] | Potency [9]

COC(=O)/C=C(/C)N
inactive: Potency [1] | outcome [2] | Potency [3] | Potency [4] | Potency [5] | Potency [10] | Potency [7] | outcome [8] | Potency [9]

FC(F)(F)c1ccccc1
inactive: Potency [1] | outcome [2] | Potency [3] | Potency [4] | Potency [5] | outcome [6] | Potency [7] | outcome [8] | Potency [9]

CCOc1ccc(OCC)c(Cl)c1
inactive: Potency [1] | outcome [2] | Potency [3] | Potency [4] | Potency [5] | outcome [6] | Potency [7] | outcome [8] | Potency [9]

CCOc1ccc(NS(=O)(=O)c2ccc(N)cc2)nn1
inactive: Potency [1] | outcome [2] | Potency [3] | Potency [4] | Potency [5] | outcome [6] | outcome [8]

CCCCNCCCC
inactive: Potency [1] | outcome [2] | Potency [3] | Potency [4] | Potency [5] | outcome [6] | outcome [8] | Potency [9]

Cc1ncc(CO)c(CN)c1O
inactive: Potency [1] | outcome [2] | Potency [3] | Potency [4] | Potency [5] | Potency [10] | outcome [6] | Potency [7] | outcome [8] | Potency [9]

O=C(O)CN(CCN(CC(=O)O)CC(=O)O)CCN(CC(=O)O)CC(=O)O
active: Potency [3] 5.8 µM
inactive: activity change, negative = inhibition [1] -28.7% [at 19 µM] | activation [2] -4.18% [at 19 µM] | activity change, negative = cytotoxicity [4] -0.118% [at 19 µM]

O=C(O)c1cccc(Cl)c1Cl
inactive: Potency [1] | outcome [2] | Potency [3] | Potency [4] | Potency [5] | outcome [6] | Potency [7] | outcome [8] | Potency [9]

CC(C)(C)C1CCCCC1=O (stereo unspecified)
inactive: Potency [1] | outcome [2] | Potency [3] | Potency [4] | Potency [5] | outcome [6] | Potency [7]

CN1CCN(c2c(F)cc3c(=O)c(C(=O)O)cn4c3c2SCC4)CC1
inactive: Potency [1] | outcome [2] | Potency [3] | Potency [4] | Potency [5] | outcome [6] | Potency [7] | outcome [8] | Potency [9]

CNCCC(Oc1ccccc1OC)c1ccccc1 (stereo unspecified)
inactive: Potency [1] | outcome [2] | Potency [3] | Potency [4] | Potency [5] | outcome [6] | Potency [7] | outcome [8] | Potency [9]

COc1cc2c(cc1N)oc1ccccc12
active: Potency [1] 27.9 µM
inactive: outcome [2] | Potency [3] | Potency [4] | Potency [5]
